# Source: the supplement of paper PMC9942566
# Counter-ions that a name gives are not always drawn. ± gives the standard deviation of the averaged measurements.
# System: Serratia marcescens K904 PosmB-luxCDABE reporter (pMQ747)
# Experiment: PosmB-lux reporter fold induction (RLU/OD600 relative to no-compound control), highest over Biolog concentrations; higher = stronger Rcs reporter activation
# Details: wild type K904; 4 h
# Protocol: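 Serratia marcescens K904 (wild type) or its isogenic ΔrcsB mutant, carrying the Rcs-dependent PosmB-luxCDABE reporter plasmid pMQ747, was grown in LB at OD600 0.1 in Biolog Phenotype MicroArray plates PM11-20 for 4 h at 30-32°C. Each compound is present at 3-4 proprietary concentrations (not stated); per the Fig. S1 legend the value given is the highest fold over those wells. Three independent trials.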
row,Compound,PosmB-lux reporter fold induction
1,"CC(C)NCC(O)COc1cccc2ccccc12 (racemic) [D,L-propranolol] (Biolog plate: PM20, well positions: B5-8)",5.54 ± 2.8
2,"[Cl-].[Cs+] [Cesium chloride] (Biolog plate: PM13, well positions: F1-4)",1.41 ± 0.16
3,"O=[Si](O)O [sodium metasilicate] (Biolog plate: PM18, well positions: E1-4)",1.11 ± 0.32
4,"CN(C)[C@@H]1C(O)=C(C(N)=O)C(=O)[C@@]2(O)C(O)=C3C(=O)c4c(O)ccc(Cl)c4[C@@H](O)[C@H]3C[C@@H]12 [Demeclocycline] (Biolog plate: PM11, well positions: D5-8)",1.53 ± 0.45
5,"O=[N+]([O-])c1ccc(-[n+]2nc(-c3ccccc3)nn2-c2ccc(I)cc2)cc1 [iodonitro tetrazolium violet] (Biolog plate: PM19, well positions: D5-8)",0.511 ± 0.27
6,"Cc1nnc(SCC2=C(C(=O)O)N3C(=O)[C@@H](NC(=O)Cn4cnnn4)[C@H]3SC2)s1 [Cefazolin] (Biolog plate: PM11, well positions: E1-4)",1.18 ± 0.073
7,"CN(C)[C@@H]1C(O)=C(C(N)=O)C(=O)[C@@]2(O)C(O)=C3C(=O)c4c(O)cccc4[C@@](C)(O)[C@H]3C[C@@H]12 [Tetracycline] (Biolog plate: PM12, well positions: A5-8)",1.53 ± 0.2
8,"CCc1cc(C(N)=S)ccn1 [ethionamide] (Biolog plate: PM17, well positions: B9-12)",0.853 ± 0.16
9,"CO[C@H]1/C=C/O[C@@]2(C)Oc3c(C)c(O)c4c(O)c(cc(O)c4c3C2=O)NC(=O)/C(C)=C\C=C\[C@H](C)[C@H](O)[C@@H](C)[C@@H](O)[C@@H](C)[C@H](OC(C)=O)[C@@H]1C [rifamycin SV] (Biolog plate: PM16, well positions: E9-12)",4.24 ± 0.58
10,"CO[C@@]1(NC(=O)CSCC#N)C(=O)N2C(C(=O)O)=C(CSc3nnnn3C)CS[C@@H]21 [Cefmetazole] (Biolog plate: PM15, well positions: A9-12)",1.21 ± 0.23
11,"Cc1ccc2c(Cl)cc(Cl)c(O)c2n1 [5,7-Dichloro-8-hydroxy-quinaldine] (Biolog plate: PM15, well positions: B9-12)",2.01 ± 0.87
12,"N=C(N)N [Guanidine hydrochloride] (Biolog plate: PM15, well positions: A5-8)",1.84 ± 0.099
13,"CC[C@H]1OC(=O)C[C@@H](O)[C@H](C)[C@@H](O[C@@H]2O[C@H](C)[C@@H](O[C@H]3C[C@@](C)(O)[C@@H](O)[C@H](C)O3)[C@H](N(C)C)[C@H]2O)[C@@H](CC=O)C[C@@H](C)C(=O)/C=C/C(C)=C/[C@@H]1CO[C@@H]1O[C@H](C)[C@@H](O)[C@@H](OC)[C@H]1OC [Tylosin] (Biolog plate: PM13, well positions: H9-12)",1.21 ± 0.18
14,"CSCCC(N)C(=O)NO (racemic) [DL-methionine hydroxamate] (Biolog plate: PM17, well positions: F5-8)",1.74 ± 0.48
15,"NC[C@@H]1O[C@H](O[C@H]2[C@@H](O)[C@H](O[C@@H]3[C@@H](O)[C@H](N)C[C@H](N)[C@H]3O[C@H]3O[C@H](CO)[C@@H](O)[C@H](O)[C@H]3N)O[C@@H]2CO)[C@H](N)[C@@H](O)[C@@H]1O [Paromomycin] (Biolog plate: PM12, well positions: C1-4)",1.63 ± 0.1
16,"NC(=O)NO [Hydroxyurea] (Biolog plate: PM15, well positions: H5-8)",13.1 ± 1.9
17,"CC(C(=O)O)c1cccc(C(=O)c2ccccc2)c1 (stereo not given) [ketoprofen (an NSAID)] (Biolog plate: PM18, well positions: A2-4)",1.95 ± 0.79
18,"CCN(CC)CC(=O)Nc1c(C)cccc1C [lidocaine] (Biolog plate: PM18, well positions: D9-12)",1.37 ± 0.17
19,"CC1=CC(=O)c2ccccc2C1=O [Menadione] (Biolog plate: PM15, well positions: G9-12)",3.74 ± 0.73
20,"CCC[C@@H]1C[C@@H](C(=O)N[C@@H]([C@H]2O[C@H](SC)[C@H](O)[C@@H](O)[C@H]2O)[C@@H](C)O)N(C)C1 [Lincomycin] (Biolog plate: PM11, well positions: A9-12)",1.16 ± 0.14

row,Compound,PosmB-lux reporter fold induction
1,"Cn1nnnc1SCC1=C(C(=O)O)N2C(=O)[C@@H](NC(=O)[C@H](OC=O)c3ccccc3)[C@H]2SC1 [cefamandole nafate] (Biolog plate: PM17, well positions: G5-8)",1.96 ± 0.53
2,"CO/N=C(\C(=O)N[C@@H]1C(=O)N2C(C(=O)O)=C(COC(C)=O)CS[C@H]12)c1csc(N)n1 [cefotaxime] (Biolog plate: PM16, well positions: A2-4)",0.992 ± 0.32
3,"OCC(O)CS (stereo not given) [thioglycerol] (Biolog plate: PM19, well positions: H5-8)",1.22 ± 0.31
4,"CC1(C)S[C@@H]2[C@H](NC(=O)C(C(=O)O)c3ccccc3)C(=O)N2[C@H]1C(=O)O (stereo not given in full) [Carbenicillin] (Biolog plate: PM12, well positions: A9-12)",2.2 ± 0.17
5,"CC(=O)O[C@H]1C[C@@]2(C)[C@@H](C[C@@H](O)[C@H]3[C@@]4(C)CC[C@@H](O)[C@@H](C)[C@@H]4CC[C@@]32C)/C1=C(\CCC=C(C)C)C(=O)O [Fusidic acid] (Biolog plate: PM15, well positions: C5-8)",1.01 ± 0.48
6,"Cc1onc(-c2ccccc2Cl)c1C(=O)N[C@@H]1C(=O)N2[C@@H]1SC(C)(C)[C@@H]2C(=O)O [Cloxacillin] (Biolog plate: PM11, well positions: B5-8)",2.22 ± 0.62
7,"Cc1ccccc1C(OCCN(C)C)c1ccccc1 (stereo not given) [orphenadrine] (Biolog plate: PM20, well positions: B1-4)",2.77 ± 1.3
8,"CC1COc2c(N3CCN(C)CC3)c(F)cc3c(=O)c(C(=O)O)cn1c23 (stereo not given) [Ofloxacin] (Biolog plate: PM11, well positions: H9-12)",1.25 ± 0.35
9,"CN[C@H](CC(C)C)C(=O)N[C@H]1C(=O)N[C@@H](CC(N)=O)C(=O)N[C@H]2C(=O)N[C@H]3C(=O)N[C@H](C(=O)N[C@H](C(=O)O)c4cc(O)cc(O)c4-c4cc3ccc4O)[C@H](O)c3ccc(c(Cl)c3)Oc3cc2cc(c3O[C@@H]2O[C@H](CO)[C@@H](O)[C@H](O)[C@H]2O[C@H]2C[C@](C)(N)[C@H](O)[C@H](C)O2)Oc2ccc(cc2Cl)[C@H]1O [Vancomycin] (Biolog plate: PM12, well positions: C5-8)",5.39 ± 2
10,"CCC(C)CCCC(=O)N[C@@H](CCN)C(=O)N[C@H](C(=O)N[C@@H](CCN)C(=O)N[C@H]1CCNC(=O)[C@H]([C@@H](C)O)NC(=O)[C@H](CCN)NC(=O)[C@H](CCN)NC(=O)[C@H](CC(C)C)NC(=O)[C@@H](CC(C)C)NC(=O)[C@H](CCN)NC1=O)[C@@H](C)O (stereo not given in full) [Colistin] (Biolog plate: PM11, well positions: C5-8)",2.54 ± 0.89
11,"CC(Oc1ccccc1)C(=O)N[C@@H]1C(=O)N2[C@@H]1SC(C)(C)[C@@H]2C(=O)O (stereo not given in full) [phenethicillin] (Biolog plate: PM19, well positions: F1-4)",86 ± 19
12,"Oc1c(I)cc(Cl)c2cccnc12 [5-chloro-7-iodo-8-hydroxy-quinoline] (Biolog plate: PM16, well positions: A9-12)",1.27 ± 0.55
13,"O=C(O)c1ccccc1S [Thiosalicylic acid] (Biolog plate: PM17, well positions: A9-12)",1.12 ± 0.27
14,"CCn1nc(C(=O)O)c(=O)c2cc3c(cc21)OCO3 [cinoxacin] (Biolog plate: PM16, well positions: D9-12)",2.46 ± 0.85
15,"CN(C)c1ccc(C(=C2C=CC(=[N+](C)C)C=C2)c2ccc(N(C)C)cc2)cc1 [crystal violet] (Biolog plate: PM20, well positions: E1-4)",0.912 ± 0.13
16,"COc1cc(NS(=O)(=O)c2ccc(N)cc2)ncn1 [sulfamono-methoxine] (Biolog plate: PM17, well positions: C9-12)",1.35 ± 0.34
17,"NC(=O)N/N=C/c1ccc([N+](=O)[O-])o1 [5-Nitro-2-furaldehyde semicarbazone] (Biolog plate: PM15, well positions: E5-8)",1.67 ± 0.76
18,"CS(=O)(=O)c1ccc([C@@H](O)[C@@H](CO)NC(=O)C(Cl)Cl)cc1 [thiamphenicol] (Biolog plate: PM18, well positions: A9-12)",0.659 ± 0.017
19,"C[C@H]1c2cccc(O)c2C(=O)C2=C(O)[C@]3(O)C(=O)C(C(N)=O)=C(O)[C@@H](N(C)C)[C@@H]3[C@@H](O)[C@@H]21 [Doxycycline] (Biolog plate: PM13, well positions: C5-8)",1.48 ± 0.11
20,"CO/N=C(\C(=O)N[C@@H]1C(=O)N2C(C(=O)O)=C(CSc3nc(=O)c(O)nn3C)CS[C@H]12)c1csc(N)n1 [Ceftriaxone] (Biolog plate: PM11, well positions: G1-4)",1.64 ± 0.43
